# Reference: the supplement of paper PMC8728848
# The full list was thinned out, with the strongest signals kept by preference.
# B1: CBM32-1 (Clostridium perfringens) (protein)
# chain: MGSSHHHHHHSSGLVPRGSHMASGVEITEGVTVTAKGNTEGNTADLAIDGDLSTYWESSNDYKWIEVDLGGIYELSKIEIFNKDEAVYKYNIYASEDGENFNKIAYKNNDNVSDSNGNVHTIDNVRAGKIRIDVVQNSNSDRVNIAEINVFG
# B2: Epa1 (Candida glabrata), Q6FUW5_CANGA (protein)
# chain: MILNPALFLNKCVCIYTTLILLLLTNGGYATSSNDISLASKDPTTFPLGCSPDITTPKKGLSMELYSYDFRKKGSYPCWDAAYLDPNYPRTGYKSHRLLAKVDGVTGNINFYYHATKGCTPQLGHLPASYNYPKPLTMTNFTMLLYGYFRPKVTGFHTFTISADDLLFVNFGAGNAFDCCRRDSSADHFGNYQAYAIWGSKTAKDELTVHLDAGVYYPIRLFYNNREYDGALSFTFKTESNENTVSDFSEYFFSLDDTEEGCPGLISYDSSCASVKTSKIIGIDYHTETPNENLVPITKTIYHLGIPCTGTTTTPLCGSGFYDPLANKCVTINTSSTSSVTKTTSHTTSKEVSFHSSISSQKTLIPKSIPSPYGPIKSQSIPTEMETSSEISSSEYAFSDVISTPSHSPYTKKHSSLNSSSYTSTVIHSLTSYSISQGIFSTSLSEQNITSKSSTDKFSTATSMSNSITQSSIIISQSSTNNENYTTTSMHTSSDKISTETLNNSISTTTSILFSNSSTILKNNTTIISSDKDTHYHPVNPTIVCSTNKTEIICASITQPSISNSNNHWSSSVLRFNSTTVRSTLPSSAGSNETSINVPFSSSTESNASTSSTSTSNSKTVRSTLPSSAGSNETSINVPFSSSTESNTSTSSTSTSNSKTVRSTLPSSAGSNETSINVPFSSSTESNASTSSTSTSNSKTVRSTPFSSAGIIMTSLSQRNNKSASSYASSNSKCYNTADSCRKVHSTPSYLLTSSYTSEGVDYDCSLVSTKLKINDTNCLNNKHTTKSCLKTSVTTTIPTLEIKTARKSSSNTIGLHSYPTSSPNKSISSAPIIGYISSFKTIKTASPSYQTSDLTTITTITSLNNPGSTAVENTHESNDKSRKTSSNDISSKHSVIKETKDAVESSNKSHQTNTLKCSSIIIASSSHNSYESLGGTTLTLTLSKVYSPQNNDTLPFLEISEVNPSRTVLPESSKMMQYLTSTEERNKTARNTIATNIVSISTFHFEGEGNAIRMGYTQLLLMLIGIIVMNIGT
# Tests used:
# Assay in all cases: glycan array binding signal (z-score within array); higher = stronger binding
# Conditions in all cases: glycan notation: IUPAC condensed, linker removed
# [1] = biological target: Fuc(a1-2)Gal(b1-3)GalNAc(b1-3)Gal(a1-4)Gal(b1-4)Glc
# Summary of the method: (§1)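 Columns mapping to the same glycan were averaged after glycan names were converted to IUPAC-condensed notation. The data come from 3228 arrays in the Consortium for Functional Glycomics database, limited to those with an available protein sequence. Binding is reported as a within-array Z-score averaged across arrays of one protein sequence and across linkers.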
# [2] = biological target: Fuc(a1-2)[GalNAc(a1-4)]Gal(b1-4)GlcNAc
# Summary of the method: as §1
# [3] = biological target: Fuc(a1-3)[Gal(b1-4)]GlcNAc(b1-4)Gal(b1-4)[Fuc(a1-3)]GlcNAc
# Summary of the method: as §1
# [4] = biological target: Fuc(a1-3)[Gal3S(b1-4)]GlcNAc
# Summary of the method: as §1
# [5] = biological target: Gal(b1-3)GlcNAc
# Summary of the method: as §1
# [6] = biological target: Gal(b1-4)GlcNAc(b1-3)Gal(b1-4)GlcNAc(b1-3)Gal(b1-4)GlcNAc
# Summary of the method: as §1
# [7] = biological target: Gal3S(b1-4)Glc6S
# Summary of the method: as §1
# [8] = biological target: Gal3S6S(b1-4)GlcNAc6S
# Summary of the method: as §1
# [9] = biological target: Gal6S(b1-4)Glc
# Summary of the method: as §1
# [10] = biological target: Gal6S(b1-4)Glc6S
# Summary of the method: as §1
# [11] = biological target: GalNAc(a1-3)GalNAc
# Summary of the method: as §1
# [12] = biological target: Glc(a1-6)Glc(a1-6)Glc
# Summary of the method: as §1
# [13] = biological target: GlcNAc(b1-4)GlcNAc(b1-4)GlcNAc(b1-4)GlcNAc(b1-4)GlcNAc
# Summary of the method: as §1
# [14] = biological target: Kdn(a2-3)Gal(b1-4)GlcNAc
# Summary of the method: as §1
# [15] = biological target: Neu5Ac(a2-3)Gal(b1-4)GlcNAc(b1-2)Man(a1-3)[GlcNAc(b1-2)Man(b1-4)GlcNAc(b1-2)Man(a1-6)]Man(b1-4)GlcNAc(b1-4)GlcNAc
# Summary of the method: as §1
# [16] = biological target: Neu5Ac(a2-6)Gal(b1-4)GlcNAc(b1-3)Gal(b1-4)[Fuc(a1-3)]GlcNAc(b1-3)Gal(b1-4)[Fuc(a1-3)]GlcNAc
# Summary of the method: as §1
# [17] = biological target: Neu5Ac(a2-8)Neu5Ac(a2-3)[GalNAc(b1-4)]Gal(b1-4)Glc
# Summary of the method: as §1
# [18] = biological target: Fuc(a1-2)Gal(b1-4)GlcNAc6S
# Summary of the method: as §1
# [19] = biological target: Fuc(a1-2)Gal6S(b1-4)GlcNAc
# Summary of the method: as §1
# [20] = biological target: Fuc(a1-2)[Gal(a1-3)]Gal(b1-3)GlcNAc
# Summary of the method: as §1
# [21] = biological target: Fuc(a1-2)[GalNAc(a1-3)]Gal(b1-4)GlcNAc
# Summary of the method: as §1
# [22] = biological target: Gal(a1-3)GlcNAc
# Summary of the method: as §1
# [23] = biological target: Gal(a1-4)Gal(b1-4)Gal
# Summary of the method: as §1
# [24] = biological target: Gal(a1-4)Gal(b1-4)GalNAc
# Summary of the method: as §1
# [25] = biological target: Gal(a1-6)Glc
# Summary of the method: as §1
# [26] = biological target: Gal(b1-3)Gal
# Summary of the method: as §1
# [27] = biological target: Gal(b1-3)[Fuc(a1-4)]GlcNAc(b1-3)Gal(b1-4)GlcNAc
# Summary of the method: as §1
# [28] = biological target: Gal(b1-3)[Neu5Ac(b2-6)]GlcNAc
# Summary of the method: as §1
# [29] = biological target: Gal(b1-4)GalNAc(b1-3)[Fuc(a1-2)]Gal(b1-4)GlcNAc
# Summary of the method: as §1
# [30] = biological target: Gal(b1-4)GlcNAc(b1-3)GalNAc
# Summary of the method: as §1
# [31] = biological target: Gal(b1-4)GlcNAc(b1-6)[Gal(b1-3)]GlcNAc
# Summary of the method: as §1
# [32] = biological target: Gal4S(b1-4)GlcNAc
# Summary of the method: as §1
# [33] = biological target: GlcNAc(b1-4)[GlcNAc(b1-6)]GalNAc
# Summary of the method: as §1
# [34] = biological target: Neu5Ac(a2-3)Gal(b1-3)GalNAc
# Summary of the method: as §1
# [35] = biological target: Neu5Ac(a2-3)Gal(b1-4)GlcNAc(b1-3)Gal(b1-4)[Fuc(a1-3)]GlcNAc
# Summary of the method: as §1
# [36] = biological target: Neu5Ac(a2-3)Gal(b1-4)GlcNAc(b1-6)[Gal(b1-3)]GalNAc
# Summary of the method: as §1
# [37] = biological target: Neu5Ac(a2-3)Gal6S(b1-4)GlcNAc
# Summary of the method: as §1
# [38] = biological target: Neu5Gc(a2-3)Gal(b1-4)GlcNAc
# Summary of the method: as §1
Binder,glycan array binding signal (z-score) [1],glycan array binding signal (z-score) [2],glycan array binding signal (z-score) [3],glycan array binding signal (z-score) [4],glycan array binding signal (z-score) [5],glycan array binding signal (z-score) [6],glycan array binding signal (z-score) [7],glycan array binding signal (z-score) [8],glycan array binding signal (z-score) [9],glycan array binding signal (z-score) [10],glycan array binding signal (z-score) [11],glycan array binding signal (z-score) [12],glycan array binding signal (z-score) [13],glycan array binding signal (z-score) [14],glycan array binding signal (z-score) [15],glycan array binding signal (z-score) [16],glycan array binding signal (z-score) [17],glycan array binding signal (z-score) [18],glycan array binding signal (z-score) [19],glycan array binding signal (z-score) [20],glycan array binding signal (z-score) [21],glycan array binding signal (z-score) [22],glycan array binding signal (z-score) [23],glycan array binding signal (z-score) [24],glycan array binding signal (z-score) [25],glycan array binding signal (z-score) [26],glycan array binding signal (z-score) [27],glycan array binding signal (z-score) [28],glycan array binding signal (z-score) [29],glycan array binding signal (z-score) [30],glycan array binding signal (z-score) [31],glycan array binding signal (z-score) [32],glycan array binding signal (z-score) [33],glycan array binding signal (z-score) [34],glycan array binding signal (z-score) [35],glycan array binding signal (z-score) [36],glycan array binding signal (z-score) [37],glycan array binding signal (z-score) [38]
B1,-0.205,0.059,0.331,-0.283,-0.333,0.889,3.21,5.08,0.513,4.39,-0.173,-0.279,5.14,-0.439,3.77,0.193,-0.358,–,–,–,–,–,–,–,–,–,–,–,–,–,–,–,–,–,–,–,–,–
B2,-0.549,–,–,–,–,–,–,-0.544,–,2.71,–,–,–,–,–,–,–,1.65,-0.128,-0.553,-0.557,0.208,0.374,1.29,0.344,2.4,1.75,0.26,2.42,2.41,2.48,-0.551,-0.556,-0.547,-0.553,1.96,-0.557,-0.549
